# Compound activity (PubChem BioAssay)
# POLI inh: DNA polymerase iota (human) inhibition; Q9UNA4; Pol iota fluorescent replication assay, 10 min; Potency, µM (doses to about 115 µM), usual class: inhibitors; 390,000 compounds, 1% hits
#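 Fluorescent replication assay read twice, at 0 min and 10 min after adding 50 nM (final) substrate. Enzyme (10 nM) and compounds were first incubated 15 min at room temperature; enzyme-free buffer wells were negative controls.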
# Pol eta inh-1: inhibitors of human DNA polymerase eta. Q9Y253. recombinant Pol eta, fluorescent DNA replication assay. Potency, µM (doses to about 114 µM), most hits filed as inhibitors. 390,000 compounds, 1.2% hits
#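 Pol eta at 10 nM preincubated with compounds 15 min at room temperature; reaction started with fluorescent substrate (50 nM final) and read kinetically at 0 and 10 min.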
# WRN helicase inh-1: inhibitors of human WRN helicase; Potency, µM (doses to about 114 µM), actives largely listed as inhibitors; 360,000 compounds, 0.46% hits; WRN helicase unwinding, fluorescent forked duplex, kinetic; Q14191; AID 651768; also: nearly all actives have a fitted effect of over 55% in size
# Target sequence (Q14191 whole entry, looked up): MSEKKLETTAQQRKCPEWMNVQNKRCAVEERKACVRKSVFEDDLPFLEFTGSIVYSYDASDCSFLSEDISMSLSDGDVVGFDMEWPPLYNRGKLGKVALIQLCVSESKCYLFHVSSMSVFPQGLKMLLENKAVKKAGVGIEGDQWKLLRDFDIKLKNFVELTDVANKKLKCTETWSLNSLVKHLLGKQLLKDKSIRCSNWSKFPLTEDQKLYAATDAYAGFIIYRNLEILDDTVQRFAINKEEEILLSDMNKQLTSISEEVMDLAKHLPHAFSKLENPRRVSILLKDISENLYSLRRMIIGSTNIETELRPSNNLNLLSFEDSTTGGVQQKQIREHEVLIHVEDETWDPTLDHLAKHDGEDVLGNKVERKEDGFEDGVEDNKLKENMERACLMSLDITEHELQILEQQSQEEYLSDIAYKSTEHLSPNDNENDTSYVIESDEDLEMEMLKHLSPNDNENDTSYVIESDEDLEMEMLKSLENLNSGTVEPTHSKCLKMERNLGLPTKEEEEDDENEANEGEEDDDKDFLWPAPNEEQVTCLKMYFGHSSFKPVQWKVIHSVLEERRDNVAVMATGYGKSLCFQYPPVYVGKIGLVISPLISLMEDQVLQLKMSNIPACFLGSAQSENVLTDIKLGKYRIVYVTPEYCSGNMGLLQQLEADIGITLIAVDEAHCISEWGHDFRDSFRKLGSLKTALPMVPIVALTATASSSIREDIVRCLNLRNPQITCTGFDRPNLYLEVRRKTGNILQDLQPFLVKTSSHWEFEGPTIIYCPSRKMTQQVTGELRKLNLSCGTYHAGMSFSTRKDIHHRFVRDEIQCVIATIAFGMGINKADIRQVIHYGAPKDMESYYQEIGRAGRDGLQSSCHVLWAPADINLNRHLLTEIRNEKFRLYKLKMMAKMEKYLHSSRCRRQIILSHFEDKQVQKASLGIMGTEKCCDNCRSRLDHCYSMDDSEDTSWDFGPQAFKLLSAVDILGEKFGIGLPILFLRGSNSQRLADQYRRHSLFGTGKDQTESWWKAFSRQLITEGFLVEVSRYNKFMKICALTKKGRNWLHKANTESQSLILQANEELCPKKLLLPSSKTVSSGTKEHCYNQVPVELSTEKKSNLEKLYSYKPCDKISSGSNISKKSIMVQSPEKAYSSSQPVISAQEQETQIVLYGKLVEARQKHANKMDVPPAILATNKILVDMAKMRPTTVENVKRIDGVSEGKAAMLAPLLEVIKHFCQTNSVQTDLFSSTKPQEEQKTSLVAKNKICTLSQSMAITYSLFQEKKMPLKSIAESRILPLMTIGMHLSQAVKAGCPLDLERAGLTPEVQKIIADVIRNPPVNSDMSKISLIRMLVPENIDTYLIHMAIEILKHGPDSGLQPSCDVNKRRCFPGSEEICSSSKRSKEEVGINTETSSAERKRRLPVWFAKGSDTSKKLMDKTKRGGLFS
#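 Primary qHTS, 1536-well format. 20 nM WRN + compound, 15 min RT; start with 100 nM forked fluorophore/quencher duplex, 2 mM ATP (final); kinetic read ex 525/em 598 nm.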
# Pol kappa inh-1: inhibitors of human DNA polymerase kappa; purified Pol kappa, fluorescent DNA synthesis assay, 10 min; Potency, µM (top dose mostly 107 µM), actives largely listed as inhibitors; 400,000 compounds, 0.53% hits; AID 588579
#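 Kinetic fluorescence screen: compound preincubated 15 min RT with 10 nM enzyme; 50 nM substrate (final) initiates; reads at 0/10 min.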
# FEN1 inh-1: blocks human flap endonuclease 1. 390,000 compounds, 0.35% hits. Potency, µM (highest dose often 114 µM), actives largely listed as inhibitors. AID 588795. P39748. Recombinant FEN1 flap cleavage, fluorescence, 15 min; also: nearly all actives have a fitted effect of over 65% in size
#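 Enzyme 10 nM, 15 min RT preincubation with compound; start with substrate 50 nM final; reads at 0 and 15 min; qHTS titration, four-parameter Hill fit.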
# Pol beta inh: inhibitors of human DNA polymerase beta. P06746. Pol beta primer extension/strand displacement, fluorescence kinetic. Potency, µM (highest dose often 114 µM), usual class: inhibitors. 340,000 compounds, 1.3% hits. AID 485314
#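 10 nM enzyme + cpd, 15 min RT; start with substrate 50 nM final; read 0 min and after 10 min RT. Corrected, normalized data; 4-parameter Hill curve fit.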
# PGK validate: TbPGK inhibition, hit validation; shares compounds with Pol kappa inh-1; AID 686980; 500 compounds, 79% hits; TbPGK coupled GAPDH assay, Kinase-Glo luminescence; Potency, µM (series often up to 57.5 µM), usual class: inhibitors; also: nearly all actives have a fitted effect of over 65% in size
# POLI cherry-pick: Human Pol iota inhibitor confirmatory assay | 1,500 compounds, 77% hits | shares compounds with Pol kappa inh-1 | Pol iota primer extension, TAMRA/BHQ fluorescence | Potency, µM, hits mostly inhibitors
# Pol kappa inh-2: confirmation of human DNA polymerase kappa inhibitors | shares compounds with Pol eta inh-1 | purified Pol-kappa, fluorescent strand-displacement substrate | Potency, µM, hits mostly inhibitors | 920 compounds, 76% hits | AID 720501
# Pol eta inh-2: Pol eta (human) inhibition, cherry-pick confirmation; shares compounds with Pol eta inh-1; 2,600 compounds, 64% hits; Pol eta primer extension, TAMRA/BHQ fluorescence, 10 min; Potency, µM, actives largely listed as inhibitors
# FEN1 inh-2: FEN1 inhibition, cherry-pick retest; 880 compounds, 79% hits; FEN1 flap cleavage, TAMRA/BHQ2 fluorogenic DNA substrate; shares compounds with FEN1 inh-1; AID 720498; Potency, µM, actives largely listed as inhibitors; also: nearly all actives have a fitted effect of over 60% in size
# WRN helicase inh-2: WRN helicase inhibition, cherry-pick retest | AID 720497 | 610 compounds, 63% hits | Potency, µM (highest dose often 57.1 µM), hits mostly inhibitors | WRN helicase DNA unwinding, fluorescence kinetic | shares compounds with WRN helicase inh-1; also: nearly all actives have a fitted effect of over 65% in size
# TO displacement: DNA binding via thiazole orange displacement; thiazole orange DNA binding displacement, fluorescence; Potency, µM (highest dose often 57.1 µM), most hits filed as inhibitors; shares compounds with WRN helicase inh-1; 610 compounds, 10% hits;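 also: drop in dye fluorescence marks compound binding to DNA; nearly all actives have a fitted effect of over 60% in size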
# BLM helicase inh: BLM helicase inhibition, WRN selectivity check; 610 compounds, 60% hits; shares compounds with WRN helicase inh-1; Potency, µM (titrated, usually from 57.1 µM), hits mostly inhibitors; AID 720503; Recombinant BLM helicase DNA unwinding, red fluorescence; also: nearly all actives have a fitted effect of over 60% in size
# Numbers stand for hits; – = inactive; ? = inconclusive; · = not tested or not shown; [ ] = dose if it differs, or a comment. In the library only some 2.4% were active in any assay of this set; here they are far more common. Calls follow the shape of the dose curve; as a rule, active = well fitted curve in the direction sought with a large enough effect; inconclusive = small, poorly fitted or top-dose-only effect, or another doubt; inactive = no such curve, though single readings can be large; an effect the other way counts as inactive or inconclusive.
SMILES,POLI inh,Pol eta inh-1,WRN helicase inh-1,Pol kappa inh-1,FEN1 inh-1,Pol beta inh,POLI cherry-pick,Pol eta inh-2,WRN helicase inh-2,TO displacement,BLM helicase inh,others
Cn1c2ccccc2c2nnc(SCCOc3ccccc3)nc21,–,·,·,–,–,·,·,·,·,·,·,
NC(=O)c1ccc(NC(=O)COC(=O)/C=C/c2ccc(Br)o2)cc1,22µM,2.8µM,32µM,35µM,–,·,42,67,?,–,17µM,PGK validate=8.2µM;Pol kappa inh-2=?
O=[N+]([O-])c1ccc(/C=N/Nc2ccnc3cc(Cl)ccc23)o1,?,?,–[11.6 µM],–,?,?,·,·,·,·,·,
O=S(=O)(c1ccc(Cl)c(NC(=S)N/N=C/c2ccc(O)cc2)c1)N1CCOCC1,–,–,–,–,–,–,·,·,·,·,·,
O=C1C(Cl)=C(NCCc2ccccc2)C(=O)c2ccccc21,3.55µM,22.4µM,28.2µM,–,?,·,47.4,47.8,?,–,17.1µM,
Nc1cccc(/C=C2\C=Cc3ccccc32)c1,?,·,·,–,–,·,·,·,·,·,·,
COc1ccc(CNc2ncncc2-c2ccc3c(c2)OCO3)c(OC)c1,·,·,·,–,·,·,·,·,·,·,·,
CCOC(=O)N1CCC(NC(=O)c2cc3c(-c4ccc(OC)c(OC)c4)nn(C)c3s2)CC1,–,–,–,–,?,–,·,·,·,·,·,
Cc1ccccc1N=Cc1cc2c(cc1O)OC(N)=C(C#N)C2c1ccccc1 (stereo not drawn),–,?,?,?,–,–,·,·,?,–,?,
CC(=O)Nc1ccc(C=NNc2ccc(S(=O)(=O)Nc3ccccc3C(=O)O)cc2[N+](=O)[O-])cc1,?,22.4µM,?,–,50.1µM,·,?,75.7,·,·,·,Pol kappa inh-2=21.2;FEN1 inh-2=84.9
COc1ccc(S(=O)(=O)Nc2cc(Sc3ncn[nH]3)c(O)c3ccccc23)cc1,5µM,·,9.5µM,?,6.3µM,22µM,42,?,24µM,–,?,FEN1 inh-2=?
CC1=NN(c2cccc(C(=O)O)c2)C(=O)/C1=C\C=C\c1ccco1,1.3µM,–,4.7µM,7.1µM,22µM,0.56µM,2.4,1.5,1.5µM,–,0.96µM,PGK validate=2.9µM;FEN1 inh-2=24
O=C1c2cc(O)c(O)cc2OC(c2ccc(O)c(O)c2)C1O (stereo not drawn),3.2µM,14µM,?,8.9µM,32µM,·,38,27,14µM,–,?,Pol kappa inh-2=19
CCc1cc(C(=O)N=Nc2c(O)[nH]c3ccc([N+](=O)[O-])cc23)c2ccccc2n1,?,50.1µM,?,?,?,31.6µM,?,75.7,19.2µM,15.2µM,17.1µM,
COc1ccc(CNc2cccnc2Cl)cc1,·,·,–,·,·,·,·,·,·,·,·,
C=CCN1C(=O)/C(=C2/Sc3ccccc3N2CCCS(=O)(=O)O)SC1=S,?,3.2µM,?,?,?,45µM,?,38,22µM,–,22µM,
